This is an account of results in PubChem BioAssay (EPA / NIEHS).

Values joined by “and” are separate entries in the source; they are usually repeats but may differ in a detail not shown here. Equal values may be shown once. Records with an inconclusive call do not appear. Active and inactive are the calls of the source. The calls were made as follows, unless noted: active = hit-call score of the fitted dose curve at least 0.9, where 1 is the maximum; inactive = score below 0.9.

The target in experiment [1] is human Vitamin D Receptor (VDR), VDR (gene 7421) (UniProt P11473). The experiment is described as follows: ATG_VDR_TRANS: Attagene TRANS-FACTORIAL HepG2 Assay for human Vitamin D Receptor (VDR) (AID 2283022; active = hit-call score of the fitted dose curve at least 0.9, where 1 is the maximum). A digest of the protocol:
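HepG2 cells were transiently transfected with GAL4-UAS reporter units and a chimeric VDR-Gal4 construct, then dosed for 24 hours. Reporter mRNA was quantified by RT-PCR, fluorescent labeling, HpaI digestion and capillary electrophoresis; gain of signal analysed vs DMSO.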

Read-out in experiment [2]: Monokine induced gamma interferon (MIG), CXCL9 (gene 4283)
The experiment is described as follows: BSK_3C_MIG: BioMAP Diversity Plus: 3C Assay for Monokine induced gamma interferon (MIG) Biomarker Activity (AID 2283021). The following applies: primary human endothelial cells (HUVEC); actives raise or lower the signal. A digest of the protocol: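 Read-out is ELISA detection of MIG on human umbilical vein endothelial cells, taken 24 h after dosing. Gain or loss of signal was scored relative to DMSO controls using bidirectional curve fitting.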

A short description of experiment [3]: BSK_3C_SRB: Viability Assessment in the BioMAP Diversity Plus: 3C Assay (AID 2283023).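 Also: fitted both ways against DMSO so a hit may be signal rise or drop.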 The following applies: primary human endothelial cells (HUVEC). A digest of the protocol: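 Human umbilical vein endothelial cells in the 3C system, treated 24 h. Total protein measured by 0.1% sulforhodamine B staining after 10% TCA fixation, read at 560 nm; bidirectional fit versus DMSO.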

Read-out in experiment [4]: Matrix Metallopeptidase 1 (MMP1), MMP1 (gene 4312)
Nature of the experiment: BSK_BE3C_MMP1: BioMAP Diversity Plus: BE3C Assay for Matrix Metallopeptidase 1 (MMP1) Biomarker Activity (AID 2283024). The following applies: primary human bronchial epithelial cells; actives raise or lower the signal. The method, boiled down:
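Human bronchial epithelial cells (BE3C system) exposed to compound for 24 h; MMP1 then quantified by ELISA. Activity was fitted in both directions relative to DMSO.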

Experiment [5] in a line: BSK_3C_Vis: BioMAP Diversity Plus: 3C Assay for Morphology Visualization (AID 2283025).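 Also: light microscopy image of cell morphology used as background control; fitted both ways so gain or loss versus DMSO counts.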 The following applies: primary human endothelial cells (HUVEC). The method, boiled down:
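Chemicals were added to primary human umbilical vein endothelium, cells were incubated 24 h, and morphology was then visualized by light microscopy. Gain or loss of signal was fitted bidirectionally relative to DMSO.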

Read-out in experiment [6]: Pselectin, SELP (gene 6403)
The experiment is described as follows: BSK_4H_Pselectin: BioMAP Diversity Plus: 4H Assay for Pselectin Biomarker Activity (AID 2283026). Conditions: primary human endothelial cells (HUVEC); actives raise or lower the signal. A digest of the protocol:
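ELISA read-out of P-selectin on human umbilical vein endothelium after 24 h of dosing. Values derive from bidirectional fitting relative to DMSO. Parallel SRB protein staining flagged overt cytotoxicity.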

The nature of experiment [7]: BSK_4H_SRB: Viability Assessment in the BioMAP Diversity Plus: 4H Assay (AID 2283027).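 Also: cells exposed to compound for 24 h before staining.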 The following applies: primary human endothelial cells (HUVEC). The method, boiled down:
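Absorbance at 560 nm of SRB-stained total protein served as the viability read-out in confluent primary human umbilical vein endothelium 24 h after chemical treatment. Curves were fitted bidirectionally against DMSO as negative control.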

The nature of experiment [8]: BSK_BE3C_SRB: Viability Assessment in the BioMAP Diversity Plus: BE3C Assay (AID 2283028). The following applies: primary human bronchial epithelial cells. A digest of the protocol:
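Human bronchial epithelial primary cells in confluent culture, 24 h after chemical dosing; total protein by 0.1% SRB staining after 10% TCA fixation, read at 560 nm. Bidirectional fitting versus DMSO baseline.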

Read-out in experiment [9]: Thrombomodulin, THBD (gene 7056)
The experiment is described as follows: BSK_3C_Thrombomodulin: BioMAP Diversity Plus: 3C Assay for Thrombomodulin Biomarker Activity (AID 2283029). The following applies: primary human endothelial cells (HUVEC); actives raise or lower the signal. A digest of the protocol: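 Read-out is ELISA of thrombomodulin on human umbilical vein endothelium 24 h after chemical dosing. Gain or loss of signal is scored relative to DMSO. Overt cytotoxicity is checked in parallel cultures by sulforhodamine B staining.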

Read-out in experiment [10]: Urokinase-type plasminogen activator receptor (uPAR), PLAUR (gene 5329)
The experiment is described as follows: BSK_4H_uPAR: BioMAP Diversity Plus: 4H Assay for Urokinase-type plasminogen activator receptor (uPAR) Biomarker Activity (AID 2283030). Conditions: primary human endothelial cells (HUVEC); actives raise or lower the signal. The method, boiled down:
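Human umbilical vein endothelial cells in the 4H system, 24 h after chemical dosing. Cell-surface uPAR measured by ELISA, fitted in both directions versus DMSO; cytotoxicity checked by SRB total protein in parallel cultures.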

Chain of human Vitamin D Receptor (VDR), VDR (gene 7421) (P11473 whole entry, looked up, the tested form may be a part): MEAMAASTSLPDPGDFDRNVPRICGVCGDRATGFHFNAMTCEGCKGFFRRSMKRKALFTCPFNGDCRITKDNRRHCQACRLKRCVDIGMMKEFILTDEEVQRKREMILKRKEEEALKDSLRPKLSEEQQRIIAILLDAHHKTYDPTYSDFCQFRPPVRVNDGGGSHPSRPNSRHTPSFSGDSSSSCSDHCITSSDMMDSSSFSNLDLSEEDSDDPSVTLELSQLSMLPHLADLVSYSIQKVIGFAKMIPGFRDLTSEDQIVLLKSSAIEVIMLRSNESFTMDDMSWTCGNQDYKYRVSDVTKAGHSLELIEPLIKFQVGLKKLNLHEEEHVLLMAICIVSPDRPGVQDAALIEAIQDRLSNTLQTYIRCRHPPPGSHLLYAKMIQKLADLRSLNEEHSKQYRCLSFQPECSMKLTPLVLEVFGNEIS

`ClCCCl`: the compound was classed as inactive in experiment [1].
In the case of `O=C(O)c1snc(Cl)c1Cl`, in experiment [1], the call was inactive.
For the compound `CCCCCCCCCCCCCC(=O)O`, the compound was classed as inactive in experiment [1].
Take `CCn1c2ccccc2c2cc(N)ccc21`: the outcome in experiment [2], in [3], in experiment [4], in [7], in experiment [8] and in [9] was inactive. Further, the AC50 – broadly, the concentration giving half of the maximal activity seen – is 8.8 µM (active) in [5], 1.23 µM (active) in experiment [6] and 0.152 µM (active) in [10].
With `CCCCCCOC(=O)CCCCC`, the compound was called inactive in experiment [1].
As to `CC[Si](OC(C)=O)(OC(C)=O)OC(C)=O`, the result in experiment [2], in [3], in experiment [4], in experiment [6], in experiment [7] and in [8] was inactive. For the same compound, the outcome in [9] and in experiment [10] was inactive.
In the case of `CCCCCCCCC`, the outcome in experiment [1] was inactive.
In the case of `CC(=O)[C@H]1CC[C@H]2[C@@H]3CC=C4C[C@@H](O)CC[C@]4(C)[C@H]3CC[C@]12C`, the result in experiment [2], in experiment [4], in experiment [6], in experiment [7], in experiment [8] and in experiment [9] was inactive. For the same compound, the result in experiment [10] was inactive. Also, the AC50 in experiment [3] is 11.1 µM (active) and 7.02 µM (active).
